# Experimental data as given in PubChem BioAssay AID720582 (The Scripps Research Institute Molecular Screening Center, 2013).
# Out of some 370,000 compounds screened, about 2,300 (0.62%) were called active.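 Rule for the calls: active = inhibition above a per-campaign cutoff equal to the mean of compounds falling between control-based bounds plus 3 SD (cut at about 20% in these data); inactive = the rest.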 For the sample, actives were picked, then their nearest neighbours and some compounds at random.
# Target: Disintegrin and metalloproteinase domain-containing protein 10 (Homo sapiens) (UniProt O14672)
# Assay: blockers of ADAM10 peptide cleavage – biochemical, QFRET, HTS, primary screen (AID 720582);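 note: 0% = DMSO wells while the 100% control is not disclosed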
# Conditions: recombinant ADAM10, EDANS/DABCYL FRET peptide cleavage, 3 h; at 7 µM; active compounds read high
# Chain of Disintegrin and metalloproteinase domain-containing protein 10 (Homo sapiens) (O14672 214-748 limits assumed): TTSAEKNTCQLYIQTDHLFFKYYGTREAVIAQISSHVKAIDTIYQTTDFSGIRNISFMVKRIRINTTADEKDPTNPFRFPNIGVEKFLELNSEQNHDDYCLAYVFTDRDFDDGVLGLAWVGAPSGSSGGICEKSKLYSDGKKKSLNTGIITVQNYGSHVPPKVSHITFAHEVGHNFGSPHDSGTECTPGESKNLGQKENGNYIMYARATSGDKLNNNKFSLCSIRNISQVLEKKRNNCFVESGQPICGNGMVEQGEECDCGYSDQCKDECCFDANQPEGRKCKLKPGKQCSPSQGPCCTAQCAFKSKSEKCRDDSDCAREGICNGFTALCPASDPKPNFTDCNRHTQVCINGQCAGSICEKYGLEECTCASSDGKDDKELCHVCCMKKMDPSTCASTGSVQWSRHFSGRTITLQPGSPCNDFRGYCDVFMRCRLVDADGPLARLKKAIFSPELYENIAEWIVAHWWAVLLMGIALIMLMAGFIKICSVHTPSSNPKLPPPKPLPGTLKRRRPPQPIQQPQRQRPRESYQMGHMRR
row,SMILES,inhibition
1,Cc1ccccc1NC(=O)C1CCN(c2ncccn2)CC1,-49.2% (inactive)
2,Cc1cc(O)ccc1-c1cc(C(=O)NCc2cc(C(F)(F)F)cc(C(F)(F)F)c2)[nH]n1,20.5% (active)
3,O=S(=O)(c1ccccc1)c1nc(-c2ccccc2F)oc1NCc1cccnc1,12.6% (inactive)
4,CC(=O)Nc1ccc(NC(=O)CSCc2cnn(-c3ccccc3)c2-n2cccc2)cc1,-1.8% (inactive)
5,O=C(CSCc1ccc(Br)cc1)Nc1ccc(S(=O)(=O)N2CCCCCC2)cc1,24.1% (active)
6,O=C(NCCc1c[nH]c2ccccc12)OCc1cn(-c2c(F)cccc2F)nn1,2.44% (inactive)
7,CCN(C(=O)[C@@H](C1CC1)[C@@H](O)c1ccc2ccccc2c1)c1ccccc1,7.43% (inactive)
8,O=C1[C@H]2[C@@H](c3ccc(C(F)(F)F)cc3)N[C@]3(CCCN(Cc4ccc(Br)cc4)C3=O)[C@H]2C(=O)N1Cc1ccccc1,36.9% (active)
9,N#Cc1ccccc1OC[C@@H](O)CN1CCC(C(O)(c2ccccc2)c2ccccc2)CC1,-0.66% (inactive)
10,COc1ccc(C2CC(c3ccccc3)=NN2C(=O)COC(=O)COc2ccccc2)cc1 (stereo not given),20.3% (active)
11,O=C(Oc1cccc(N2C(=O)C3C4c5ccccc5C(c5ccccc54)C3C2=O)c1)c1ccco1 (stereo not given),20.3% (active)
12,C[C@@H]1COc2cccc(N3CCCC3)c2S(=O)(=O)N1C,-13.8% (inactive)
13,Cc1cccc(OCCNC(=S)NC(=O)c2cccnc2)c1,2.33% (inactive)
14,COCCCNC(=S)N1CCN(c2nc(-c3cccc(OC)c3)cs2)CC1,9.71% (inactive)
15,Cc1csc(NC(=O)CSc2nnc(-c3cccnc3)o2)n1,-10.7% (inactive)
16,COc1ccnc(NC(=S)N2CCN(c3ncc(C(F)(F)F)cc3Cl)CC2)c1,-1.47% (inactive)
17,O=C1CCC2(CCC(c3ccc(Cl)cc3)CC2)N1CCO (stereo not given),-9.03% (inactive)
18,COc1ccc(-c2cc(C(=O)N3CCN(Cc4ccc5c(c4)OCO5)CC3)on2)cc1OC,-0.99% (inactive)
19,CN1C[C@]2(C=C3CCCCC3n3c(=O)n(-c4ccccc4)c(=O)n32)N=C1NC(=O)c1ccccc1 (stereo not given in full),5.49% (inactive)
20,CNC(=S)N/N=C/c1ccc(OCc2ccccc2)c(Br)c1,-17% (inactive)
21,Cc1ccc(Cn2cc(CN3[C@@H](C)COc4cc(Br)ccc4S3(=O)=O)nn2)cc1,-3.91% (inactive)
22,NC(c1csc(NC(=O)Nc2ccccc2Oc2ccccc2)n1)c1ccccc1Cl (stereo not given),-3.13% (inactive)
23,O=C(CSc1nc2ccccc2nc1N1CCCCC1)N1CCN(S(=O)(=O)c2cccc([N+](=O)[O-])c2)CC1,-10.6% (inactive)
24,CCn1c(=O)n2n(c1=O)[C@@]1(C=C3CCCC[C@H]32)N=C(NC(=O)c2ccccc2)N(Cc2ccccc2)[C@H]1Cc1ccccc1,9.57% (inactive)
25,C=CCN1C(=O)[C@@H](CC(=O)NCCCOCCCC)[C@]2(C(=O)OCC)CCCCC/C=C/12,-1.99% (inactive)
